Growth data for four compounds are collected here from PubChem BioAssay (NCI).

The structures appear in SMILES notation. The panel holds about 83,000 compounds, 20% with a hit somewhere; the sample as a whole holds those more often.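 Values shown are percent growth following 48 h exposure of cells in 96-well plates to a single concentration of compound; below 10 was considered active.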 A number with no mark means an inactive call. Calls of active or inactive are those of the source.

This assay has as its system MDA-MB-468 breast. The assay can be described thus: NCI-60 one-dose screen, 48 h (100 = growth as untreated, 0 = no growth, -100 = all killed). The note with it: 10 µM unless noted.
In the case of `COc1ccc2nc3c(n2c1)C(=O)C(=O)c1ccccc1-3`, the growth is -10.8% (active).
On to `O=[N+]([O-])c1ccc(C=C2C(Cl)=C(Cl)C(Cl)=C2Cl)cc1`, for which the growth was 48.3%.
In the case of `C=C1CC[C@@H](C(=O)OC)Cc2nc(C)ccc21` it was 106%; in that of `COC(=O)[C@@H](Cc1c[nH]c2ccccc12)NC[C@@H](O)CN1C(=O)/C(=C\c2cc(OC)c(OC)c(OC)c2)c2ccccc21`, 37.9%.
